Bioassay records: PubChem, several laboratories
The entries come from a sample that favours hits as a whole.
GIRK2 activator: Activators of human GIRK2-containing channels. P48051. HEK293 GIRK2/NPY4 cells, thallium flux fluorescence. activation (% efficacy), % for hits at 37.5 µM. 34,000 tested, under 10 active. AID 1259324;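 active = primary screen hit, no activity in plain HEK293 cells, and in GIRK2-only cells above 5% efficacy rising with concentration; inactive = the rest, including fluorescent compounds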;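 note: efficacy is normalized control-subtracted fluorescence 15 s after thallium addition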
Target sequence (P48051 whole entry, looked up): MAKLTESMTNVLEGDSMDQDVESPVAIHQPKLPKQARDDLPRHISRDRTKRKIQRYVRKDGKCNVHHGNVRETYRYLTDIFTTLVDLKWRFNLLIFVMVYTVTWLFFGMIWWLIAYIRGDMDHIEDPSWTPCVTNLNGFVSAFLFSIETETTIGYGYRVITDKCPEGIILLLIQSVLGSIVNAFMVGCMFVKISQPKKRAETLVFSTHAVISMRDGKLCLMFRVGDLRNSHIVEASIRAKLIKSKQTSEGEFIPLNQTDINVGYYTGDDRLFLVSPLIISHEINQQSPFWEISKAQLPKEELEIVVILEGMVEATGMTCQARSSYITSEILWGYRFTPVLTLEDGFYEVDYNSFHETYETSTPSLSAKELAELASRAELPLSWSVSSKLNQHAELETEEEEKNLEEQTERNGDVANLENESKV
GluA2 TARP mod: modulates AMPAR-stargazin complexes; HEK293 GluA2+stargazin, membrane potential dye (FDSS), glutamate EC50; hits were called plate by plate, in both directions; calls only at 30 µM; hit rate 3.5% among 40,000;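 active = any of four per-well response measures lying three or more SD from its plate-wide compound average, in either direction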
* hit, by the source's call; i = inactive; . = no result shown; + = active, no number; ! = not confirmed by another sample.

SMILES	GIRK2 activator	GluA2 TARP mod
COc1ccc(NC(C)=O)cc1NC(=O)CCCn1nc(-c2ccc(C)cc2)ccc1=O	i	i
COc1cc([N+](=O)[O-])cc2cc(C(=O)N3CCN(c4cccc(C(F)(F)F)c4)CC3)c(=O)oc12	i	+
CCOc1ccc(-n2nnnc2SC(C)C(=O)Nc2ccccc2C(=O)OC)cc1 (stereo not given)	.	+
COc1cccc(C(CNC(=O)c2ccc([N+](=O)[O-])cc2)N2CCOCC2)c1 (stereo not given)	i	i
CCCn1c(=O)c2c(nc3n2CC(C)CN3c2ccccc2OC)n(C)c1=O (stereo not given)	.	+
CC(=O)Cc1nsc(NC(=O)c2oc3ccc(C)cc3c2C)n1	.	i
N#Cc1ccc(C(=O)N(Cc2ccsc2)C2CC2)cc1	i	.
COC(=O)c1ccc2[nH]c(C)cc(=O)c2c1	i	i
Cc1ccc(-c2cc(C(=O)Nc3cc(S(N)(=O)=O)ccc3C)c3ccccc3n2)cc1	.	i
O=C(c1ccccc1)c1ccc(OCC(O)CN2CCN(c3ccc(F)cc3)CC2)cc1 (stereo not given)	.	i
COc1ccc(Nc2nnc(Cc3ccccc3)c(=O)[nH]2)cc1OC	i	i
COc1ccc(OC)c(S(=O)(=O)Nc2ccc3c(c2)CCCN3S(=O)(=O)c2ccccc2)c1	.	i
O=C(Nc1ccccc1C(F)(F)F)c1ccc(=O)n(Cc2ccccc2F)c1	i	+
CCOC(=O)c1c(NC(=O)c2ccc(S(=O)(=O)N(C)C3CC3)cc2)sc2c1CCN(CC)C2	i	+
Cc1cc(NC(=O)C(=O)NCc2ccco2)ccc1N1CCCC1=O	i	i
CCNc1cc(C)nc(NCCNC(C)=O)n1	i	.
CCCc1c(C(=O)NCCO)nnn1-c1ccc(C)cc1	i	i
Cn1c(=O)c2cc(C(=O)NCCN3CCOCC3)sc2n(C)c1=O	i	+
CCCCOc1ccc(C(=O)Nc2ccc(CC(=O)N3CCOCC3)cc2)cc1	i	.
CC(C)S(=O)(=O)c1cccc(C(=O)Nc2sccc2C#N)c1	i	i
COc1ccc2nc(N(CCN3CCOCC3)C(=O)c3ccc([N+](=O)[O-])cc3)sc2c1	.	i
CNC(=O)C1Cc2ccccc2N1C(=O)c1ccc(S(=O)(=O)N2CCCCC2)cc1 (stereo not given)	i	i
CCCS(=O)(=O)N1CCN(Cc2nc(C(C)(C)C)cs2)CC1	i	i
Cc1ccnc(SCCn2c(N3CCOCC3)nc3c2c(=O)n(C)c(=O)n3C)n1	.	+
CC(NC(=O)C(=O)c1c[nH]c2ccccc12)c1ccccc1 (stereo not given)	.	+
SMILES	GIRK2 activator	GluA2 TARP mod
O=C(NC1CCCCC1)N(CCc1ccccc1)Cc1ccccn1	i	i
CCOc1ccc(S(=O)(=O)NCC2CCN(C3CCCC3)CC2)cc1C	i	+
O=C(NC1CC(=O)N(c2ccccc2)C1)c1ccccc1C(F)(F)F (stereo not given)	.	i
Cc1cc(C)cc(NC(=O)N2CCC3(CC2)NC(=O)N(Cc2ccc(Cl)cc2)C3=O)c1	i	i
COc1ccc(CNC(=O)c2ccc(NC(=O)Cn3c(C)cc(C)c(C#N)c3=O)cc2)c(OC)c1	i	+!
O=C(CSc1nnnn1-c1cccc(C(F)(F)F)c1)N1CCOCC1	i	i
Cc1ccc(Cl)c2sc(N(CCCn3ccnc3)C(=O)c3cccs3)nc12	i	+
COC1CS(=O)(=O)CC1OC (stereo not given)	.	+
O=S(=O)(NCCC(O)c1cccs1)c1cccc(C(F)(F)F)c1 (stereo not given)	i	i
CCOc1ccc(C(=O)N2CCN(c3cc(OC)nc(OC)n3)CC2)cc1	i	i
Cc1cccc(-n2nnnc2SC(C)C(=O)Nc2cc(C)on2)c1 (stereo not given)	.	i
O=C(Nc1ccc(N2CCCS2(=O)=O)cc1)Nc1ccc(Cl)c(Cl)c1	i	+
Cc1cc(C)c2c(n1)nn1c(NCCOCCO)cc(C)nc21	i	+
O=C(CCCc1ccccc1)N1CCN(c2nccn2-c2cccc(Cl)c2)CC1	i	+
Cc1cc(C)c(S(=O)(=O)NCc2ccccc2)c(C)c1N(C)S(C)(=O)=O	i	i
COCCn1c(C(=O)NCc2ccco2)cc2c(=O)n(C)c(=O)n(C)c21	i	i
COC(=O)c1ccc(CN2CCC(c3nnc(-c4ccco4)s3)CC2)cc1	i	i
CSc1ccccc1C(=O)NCC1CCN(C(=O)c2ccccc2F)CC1	i	i
COc1cc(/C=C/C(=O)c2ccc(O)cc2)cc(OC)c1OC	.	i
Cn1c(=O)c2c(ncn2CC(=O)c2ccc([N+](=O)[O-])cc2)n(C)c1=O	.	i
O=C(NCCN1CCOCC1)C(=O)NCCN1CCOC(c2ccccc2)C1 (stereo not given)	i	.
O=C(NCCn1nc(-c2ccco2)ccc1=O)Nc1ccc(F)cc1	i	i
COc1ccc(S(=O)(=O)Nc2ccc3c(c2)N(C(=O)C(C)(C)C)CC3)c(C)c1	i	i
CC(C)N(Cc1ccccc1)C(=O)C(=O)c1c[nH]c2ccccc12	.	i
COc1ccc(S(=O)(=O)CC(=O)Nc2ccc3c(c2)C(=O)NC3=O)cc1	i	i
SMILES	GIRK2 activator	GluA2 TARP mod
CCc1ccc(NCc2cc3ccc(OC)cc3n(CC(=O)Nc3ccc(OC)cc3)c2=O)cc1	i	+
COc1ccc(NC(=O)CCc2c(C)nn(-c3nc(C)c(C)c(=O)[nH]3)c2C)cc1OC	i	i
O=C(c1cccs1)N1CCc2ccc(NS(=O)(=O)c3cccs3)cc21	i	i
O=C(CCS(=O)(=O)c1ccccc1)N(CCN1CCOCC1)c1nc2ccccc2s1	i	i
O=C(Nc1c(F)c(F)c(F)c(F)c1F)C1c2ccccc2Oc2ccccc21	.	i
O=C(Nc1nc(-c2ccncc2)cs1)C1CCCN(S(=O)(=O)c2ccc(Cl)s2)C1 (stereo not given)	.	i
Nc1sc(SCC(=O)NCc2ccc(F)cc2)nc1-c1ccccc1	i	+
O=[N+]([O-])c1ccc(O)c(/C=N/O)c1	.	i
CCN1CCN(c2nc3c(c(=O)n(C)c(=O)n3C)n2CCCOc2ccccc2)CC1	.	+
COc1ccc(CCNC(=O)N2CCN(c3ncnc4c3nnn4C)CC2)cc1	i	.
CC(C)N(CC#CCNS(=O)(=O)c1ccc2ccccc2c1)C(C)C	.	+
Cc1ccc2nc(NC(=O)c3ccc(=O)n(Cc4cccc(F)c4)n3)sc2c1	i	i
Cn1c(=O)c2c(nc(N3CCOCC3)n2CCSc2ncccn2)n(C)c1=O	.	+
Cc1cccc2sc(N(CCN3CCOCC3)C(=O)c3ccc([N+](=O)[O-])o3)nc12	i	+
CCOC(=O)c1ccccc1NC(=O)Cn1cc(OC)c(=O)cc1CSc1nc(C)cc(C)n1	i	i
NC(=O)CSc1nc(-c2ccccc2)c(NC(=O)CC2CCCC2)s1	i	+
Cn1c(=O)c(C(=O)NCCc2ccc(S(N)(=O)=O)cc2)cc2cccnc21	i	i
CCc1cc2c(N3CCN(c4nc(C)cc(C)n4)CC3)ncnc2s1	.	i
Cc1ccc(-c2cc(NS(=O)(=O)c3ccc(F)cc3)n(C3CCS(=O)(=O)C3)n2)cc1 (stereo not given)	i	i
COc1ccc(OC)c(-c2ccc(=O)n(Cc3cccc4ccccc34)n2)c1	i	+
COCCN1CCC(CNC(=O)c2ccc(Cl)cc2Cl)CC1	.	i
COc1ccc(CCNC(=O)N2CCC(c3nn(C)c(=O)n3-c3ccccc3)CC2)cc1	i	i
COc1cc(/C=C2\Oc3cc(O)ccc3C2=O)cc(OC)c1OC	.	+
COc1ccc(OCCCC(=O)Nc2cccc(Br)c2)cc1	i	i
